Among all 360,000 compounds or so, about 780 (0.22%) were called active. Inconclusive results (about 4%) are left out. This is one part of a sample in which actives are shown more often than they occur. A number with no mark means an inactive call. Cut-off read from the data, not from the text of the source: active = inhibition above about 35% (passing the limit was not always enough); inconclusive = no clear call, values can overlap the other calls.

This experiment deals with Botulinum neurotoxin type F light chain protease (Clostridium botulinum). Briefly: BoNT/F light chain protease inhibitors, primary screen, biochemical, flow cytometry, MLPCN library (AID 588497). Note: plate controls were buffer without enzyme for full effect and enzyme alone for no effect. To be noted: Multiplex microsphere protease cleavage assay, at 10 µM, stronger effect = higher value.
In the case of `CC(=O)c1ccc(-c2cnc3c(NC=O)cc(-c4cccc(NS(C)(=O)=O)c4)cn23)cc1`, the inhibition was 3%.

As to `CC(C)Cc1nnc(NC(=O)CCNC(=O)c2ccccc2Cl)s1`, the inhibition was -5.1%.

As for `Cc1c(NC(=O)c2c([N+](=O)[O-])cnn2C)c(=O)n(-c2ccccc2)n1C`, the inhibition was -13.3%. As for `CC(C)C[C@H]1CNC(=S)N1C[C@H]1CCCN1C[C@H](Cc1ccc(O)cc1)N1C[C@H](Cc2ccc(O)cc2)N(CC2CCCCC2)C1=S`, the inhibition was -11%. For `Cc1cc2nc(-c3ccc(Cl)cc3)c(Cc3cccc(F)c3)n2c(C)c1Br`, the inhibition is -1.2%.

`CC1CN(Cc2ccccc2)C(=S)NC1=O` (stereo not given): the inhibition is 0.1%. In the case of `CCOc1ccc(CNC(=O)C2CCCN(c3nnc(C)c4c(C)n(-c5ccccc5)nc34)C2)cc1` (stereo not given), the inhibition was 10.7%. For the compound `COc1ccccc1N1CCN(CC(=O)NC(=O)NCc2ccco2)CC1`, the inhibition is -6.6%. For the compound `O=C(CN1CCN(c2ccccc2O)CC1)NC(=O)NCc1ccccc1`, the inhibition is 69.8% (active). On to `c1ccc2c(c1)CCc1snnc1-2`, for which the inhibition was 40.3% (active).

As to `CC(C)Nc1nc(NCCOc2ccccc2Cl)c2sccc2n1`, the inhibition was -12.7%. For the compound `CCOc1ccc(CCN2C(=S)N([C@@H](CC(C)C)CN3CCC[C@@H]3CN3C(=S)NC[C@@H]3Cc3ccc(O)cc3)C[C@@H]2CC(C)C)cc1`, the inhibition is -7.7%. For `Cc1cc(Cl)ccc1-c1nc(NCCN(C)C)nc2ccsc12`, the inhibition is -4.9%. Regarding `CC(C)Cc1ccc(-c2cc3nc(NCc4cccc(Cl)c4)ccn3n2)cc1`, the inhibition was -1.6%.

In the case of `COC(=O)[C@@]1(Sc2ccc(C)cc2)CC(=O)N(c2cccc(SC)c2)[C@@H]1c1ccccc1`, the inhibition is 4.9%. With `CCCc1nc2c3ccccc3ccn2c1Cc1ccccc1C(F)(F)F`, the inhibition was 1%. With `CC(C)Oc1ccc(C(=O)Nc2cc(=O)n(C)c(=O)n2C)cc1`, the inhibition was -0.5%. For `O=C(c1snnc1-c1ccccc1)N1CCOCC1`, the inhibition is -9%.

In the case of `Cc1ccc(CC2(C)C(=O)Nc3ccc(OC(F)(F)F)cc32)cc1` (stereo not given), the inhibition was -5%. On to `O=C(CNC(=O)c1ccccc1F)c1ccc(Br)cc1`, for which the inhibition is -24.7%.

`Cc1cc(O)c(Sc2ccccc2)c(=O)o1`: the inhibition was -0.7%.

As to `Cc1cccnc1C(NC(=O)C1CCN(Cc2ccc(Cl)c(Cl)c2)CC1)c1ccc(Cl)cc1` (stereo not given), the inhibition is -0.6%. With `CC1=C(C(=O)N(C(C)C)C(C)C)CC(CC(=O)NCCCCc2ccccc2)C(=O)N1CCC1=CCCCC1` (stereo not given), the inhibition is -9.4%. In the case of `COc1ccc(/C=N/N(C)C2=NS(=O)(=O)c3ccccc32)cc1OC`, the inhibition was -14.8%.

For `C=CCOCCN(C)C1=NS(=O)(=O)c2ccccc21`, the inhibition was -7.4%. In the case of `OC(c1ccc(Cl)cc1)c1ncc(-c2ccc(Cl)cc2)[nH]1` (stereo not given) it was -8.9%; in that of `Cn1c(Nc2ccccc2)cc(=O)n(C)c1=O`, 35.2% (active).

Regarding `CN(C)c1ccc(C=C2C(=O)OC3(CCCC3)OC2=O)cc1`, the inhibition is 6.6%. In the case of `CCOc1nnc(C)c2c(C)n(-c3cccc(Cl)c3)nc12` it was 46.5% (active); in that of `CN1CCN(c2ccc(NC(=O)c3cc(Cl)c4c(c3)OCCO4)cc2)CC1`, -0.9%. For `CC(=O)Oc1ccc(NC(=O)CCC2CCCCC2)c(C(=O)O)c1`, the inhibition is 37.7% (active). Consider `CC(=O)Nc1cc(-c2ccccc2F)cn2c(-c3cccc(C(F)(F)F)c3)cnc12`, for which the inhibition is 1.3%. Turning to `CCn1cc(C(=O)N2CCN(C3CCCCC3)CC2)c2cc(OC)c(OC)cc2c1=O`, the inhibition is 35% (active).

In the case of `CN(C(=O)c1ccccn1)c1nnc(-c2ccccn2)s1`, the inhibition was 40.4% (active). Take `COc1cc(/C=C/C(=O)N2c3ccccc3Sc3ccc(C(F)(F)F)cc32)cc(OC)c1OC`: the inhibition is -24.7%. In the case of `CN(C(=O)CN1CCN(c2cc(-c3ccc(OCc4ccccc4)cc3)ncn2)CC1)c1ccccc1`, the inhibition was -2.5%. On to `COc1ccccc1CNC(=O)c1cc(-c2cc(Cl)ccc2C)n[nH]1`, for which the inhibition is -6.5%. `COc1ccc(CN2C3CCCC2CC(NC(=O)c2cccc(F)c2)C3)cc1` (stereo not given): the inhibition is -2.5%.

On to `COc1ccc(-n2c(-c3ccc(Cl)cc3)n[nH]c2=S)c(OC)c1`, for which the inhibition is -4.7%. Consider `Oc1ccccc1N1CCN(C(=S)NCc2ccccc2)CC1`, for which the inhibition was -13.6%.

As for `COc1cc(/C=C2\SC(=S)N(Nc3ncc(C(F)(F)F)cc3Cl)C2=O)cc(OC)c1OC`, the inhibition was 43.1% (active).

On to `Nc1ccccc1Sc1cc(Cl)nnc1Cl`, for which the inhibition was 82.9% (active). The value for `COc1ccccc1-n1cn[nH]c1=S` was 0.3%; that for `CC1(C(=O)NCc2cccc3ccccc23)CCN1Cc1ccc(-c2ccccc2)o1` (stereo not given) was -9.6%; that for `O=C(CC[C@H]1O[C@@H](n2ccc(=O)[nH]c2=O)[C@H](O)[C@@H]1O)N[C@H](Cc1ccccc1)C(=O)NCCCN1CCCC1=O` was 1.4%. In the case of `CN(CC(=O)Nc1ccc(Cl)cc1)C(=O)c1ccc(COc2ccccc2)cc1` it was 8.6%; in that of `CC(C)N(CC#CCC1(O)c2ccccc2-c2ccccc21)C(C)C`, 37.1% (active). The value for `CC(=O)Nc1ccc(CNc2nc(NCCN(C)C)nc3cc(-c4ccccc4)sc23)cc1` was -18.9%; that for `CCc1c(C)nc(N2CCN(Cc3ccccc3)CC2)[nH]c1=O` was 6.6%; that for `CC(=O)Nc1cccc(-c2cc(NC=O)c3ncc(-c4ccc(F)c(Cl)c4)n3c2)c1` was -9.5%. Regarding `FC(F)(F)Oc1ccccc1C(c1nnnn1C1CCCCC1)N1CCN(C/C=C/c2ccccc2)CC1` (stereo not given), the inhibition is -16.7%.

Take `CN1CCN(c2ccc(NC(=O)c3ccc4c(c3)[nH]c(=O)n4Cc3ccc(F)cc3)cc2)CC1`: the inhibition is -37.9%. As for `CC(=O)Nc1cncc(-c2ccccc2CO)n1`, the inhibition was -2.7%. With `Cc1ccc(Cc2c(-c3ccc(Cl)cc3)nc3c4ccccc4ccn23)cc1`, the inhibition was -5.5%. In the case of `COc1ccc(C(c2nnnn2C2CCCC2)N2CCN(C/C=C/c3ccccc3)CC2)cc1` (stereo not given), the inhibition was -6.6%. In the case of `COc1ccc(-c2ccc(C(=O)NCCN3CCOCC3)c3occc23)c(C)c1` it was -4.4%. On to `CC1=C(C(=O)N(C(C)C)C(C)C)CC(CC(=O)NCC2CCCCC2)C(=O)N1Cc1ccccc1` (stereo not given), for which the inhibition was -6.1%. Take `NC(c1csc(NC(=O)Nc2cccc(C(F)(F)F)c2)n1)C1CCCCC1` (stereo not given): the inhibition is -35.6%.

`COc1ccc(-c2coc3c(C(=O)NC(C)C)cccc23)c(C)c1`: the inhibition was -5.4%. Turning to `O=C(Nc1nnc(SCc2c(Cl)cccc2Cl)s1)C1CCCO1` (stereo not given), the inhibition was -21.4%.

For the origin of these results see PubChem BioAssay AID588497 (NMMLSC, 2011).
